Compound activity deposited in PubChem BioAssay by National Center for Advancing Translational Sciences (NCATS).
KCNH2 3.1 block: inhibitors of human KCNH2 3.1 potassium channel isoform; U2OS KCNH2 3.1, thallium flux FluxOr; hits give low values; 0.95% of 340,000 active; activity change, % (tested at about 1.8 µM);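 active = maximum activity change below -70%; inconclusive = maximum activity change from -70% to -50%; inactive = maximum activity change above -50%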;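 also: thallium influx rate constant from kinetic fluorescence after stimulation buffer; % is scaled to controls: 0 for no effect and ±100 for the full control effect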
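We transduce U2OS cells with the mutant 3.1 virus, culture them overnight, load FluxOr with Red40 quencher for 45 min, then add stimulation buffer and read kinetically for 2 min to derive a normalized rate constant.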
Tb PFK inh-1: T. brucei PFK enzyme inhibition; AID 485367; 0.17% of 330,000 active; Potency, µM (top dose mostly 57.5 µM), inactives show at the highest dose activity, negative = inhibition, hits mostly inhibitors; T. brucei PFK, ADP-Glo luminescence; O15648;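 also: potency is read from the fitted curve at half-maximal effect; 0% = uninhibited 1x PFK enzyme wells and -100% = no-enzyme wells; nearly all actives have a fitted effect of over 60% in size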
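ADP-Glo luminescence quantified ADP after 45 min at room temperature, with 1.25 nM T. brucei PFK, 0.1 mM ATP and 0.5 mM fructose-6-phosphate in pH 8.0 TEA buffer. qHTS titrations up to 57 µM; curves classified by quality.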
KCNH2 WT inh: blocks the wildtype human KCNH2 potassium channel. U2OS, BacMam KCNH2, thallium flux FluxOr; hits give low values. 0.37% of 340,000 active. AID 720551. activity change, % at 1.84 µM;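 active = maximum activity change below -70%; inconclusive = maximum activity change between -70% and -50%; inactive = maximum activity change above -50%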; also: % is scaled to controls: 0 for no effect and ±100 for the full control effect
Target sequence (Q12809 whole entry, looked up): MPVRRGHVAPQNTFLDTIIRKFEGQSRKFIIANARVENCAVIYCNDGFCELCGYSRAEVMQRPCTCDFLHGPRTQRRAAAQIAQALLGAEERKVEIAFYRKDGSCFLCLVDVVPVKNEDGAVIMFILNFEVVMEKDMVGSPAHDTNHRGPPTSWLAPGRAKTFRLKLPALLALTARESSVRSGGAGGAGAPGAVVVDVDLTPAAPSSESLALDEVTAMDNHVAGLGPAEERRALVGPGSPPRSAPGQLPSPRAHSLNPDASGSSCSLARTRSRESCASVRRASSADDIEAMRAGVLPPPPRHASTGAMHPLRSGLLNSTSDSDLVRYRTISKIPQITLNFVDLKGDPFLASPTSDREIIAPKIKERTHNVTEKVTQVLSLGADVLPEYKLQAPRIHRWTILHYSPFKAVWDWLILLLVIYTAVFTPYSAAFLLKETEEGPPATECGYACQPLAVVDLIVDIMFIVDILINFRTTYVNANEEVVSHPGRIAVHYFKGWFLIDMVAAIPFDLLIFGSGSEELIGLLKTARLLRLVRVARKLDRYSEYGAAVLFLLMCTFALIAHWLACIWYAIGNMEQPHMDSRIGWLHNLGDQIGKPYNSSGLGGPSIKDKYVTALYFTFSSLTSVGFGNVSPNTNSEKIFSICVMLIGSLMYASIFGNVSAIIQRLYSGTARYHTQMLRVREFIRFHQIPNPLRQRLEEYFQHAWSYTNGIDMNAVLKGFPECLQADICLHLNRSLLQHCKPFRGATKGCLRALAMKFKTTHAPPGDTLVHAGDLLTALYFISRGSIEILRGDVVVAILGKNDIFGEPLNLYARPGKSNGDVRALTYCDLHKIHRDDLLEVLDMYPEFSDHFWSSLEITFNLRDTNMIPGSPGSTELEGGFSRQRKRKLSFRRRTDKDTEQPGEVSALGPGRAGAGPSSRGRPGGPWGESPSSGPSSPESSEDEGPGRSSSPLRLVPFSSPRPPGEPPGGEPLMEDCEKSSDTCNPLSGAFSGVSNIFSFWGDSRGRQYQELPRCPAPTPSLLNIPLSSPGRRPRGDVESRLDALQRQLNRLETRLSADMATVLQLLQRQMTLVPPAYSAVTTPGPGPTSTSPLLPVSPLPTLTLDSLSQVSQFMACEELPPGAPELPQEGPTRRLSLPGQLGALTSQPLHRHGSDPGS
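U2OS cells were transduced with wild-type KCNH2 virus (2.03 x 10^8 / mL) for 4 h at room temperature, then cultured overnight at 37 C. Thallium flux was read with FluxOr dye. Rate constants were normalized to DMSO controls.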
TSG101-PTAP inh: blocks PTAP/TSG101 interaction to inhibit HIV-1 budding; 340,000 tested, under 10 active; Fluorescence polarization, FITC-PTAP peptide / Tsg101 binding; Q99816; Potency, µM (highest dose often 115 µM), for inactives: at the highest dose activity change, negative = inhibition, actives largely listed as inhibitors; AID 493005; active = well fitted inhibition curve with a large enough effect in the main read-out, with a control signal flat, not every such curve was filed as active; inconclusive = small, poorly fitted or top-dose-only effect, or effect the other way, or a change in a side signal; inactive = no such curve, though single readings can be large or run the other way; also: potency is read from the fitted curve at half-maximal effect; % of control where 0% means no effect
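Tsg101 binding domain (10 uM final) was mixed with compound and a FITC-labeled PTAP peptide (50 nM final) in HEPES pH 7.5 buffer with NaCl, Tween 20, EDTA and TCEP; fluorescence polarization was read after 20 min at r.t.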
Tb PFK KinaseGlo: orthogonal confirmation of T. brucei phosphofructokinase inhibitors; Potency, µM (titrated, usually from 57.5 µM), for inactives: at the highest dose inhibition; 47% of 1,100 active; Tb PFK enzyme, ATP depletion, Kinase-Glo Plus luminescence; shares compounds with Tb PFK inh-1; calls by dose curve; also: potency is read from the fitted curve at half-maximal effect; nearly all actives have a fitted effect of over 60% in size
Tb PFK inh-2: validation of T. brucei phosphofructokinase inhibitors. shares compounds with Tb PFK inh-1. purified T. brucei PFK, ADP-Glo luminescence, 45 min. 41% of 1,100 active. Potency, µM (doses to about 57.5 µM), inactives show top-dose activity change, negative = inhibition, hits mostly inhibitors;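 also: potency is read from the fitted curve at half-maximal effect; plate controls were full PFK enzyme control for no effect and no enzyme control for full effect; nearly all actives have a fitted effect of over 60% in size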
Active calls of the source: *; ? = inconclusive; . = no result shown. Shown are actives, neighbours in structure and some others; about 1.2% of the full set was active somewhere. Unless noted, calls follow the shape of the dose curve; as a rule, active = well fitted inhibition curve with a large enough effect; inconclusive = small, poorly fitted or top-dose-only effect, or effect the other way; inactive = flat fitted curve, though single readings scatter.

SMILES	KCNH2 3.1 block	Tb PFK inh-1	KCNH2 WT inh	TSG101-PTAP inh	Tb PFK KinaseGlo	Tb PFK inh-2
Cc1ccc(N=Nc2c(O)[nH]c(=O)[nH]c2=O)cc1S(=O)(=O)Nc1ccc(Br)cc1	-22	4%	-2	?	.	.
C[n+]1c2cc(N)ccc2cc2ccc(N)cc21	-23	.	-14	?	.	.
C/C(=N\N1CCCCCC1)c1c(O)n(-c2ccccc2C)c(=O)[nH]c1=O	23	3%	10	1%	.	.
O=C(CCc1nnc2ccc(NCc3ccccc3Cl)nn12)N1CCC2(CC1)OCCO2	4	2%	-14	-2%	.	.
COc1cc(CNC(=O)CCCC/C=C\C(C)C)ccc1O	.	1%	.	.	.	.
COc1cccc(C(=O)NNC(=O)Cc2ccc([N+](=O)[O-])cc2)c1	-1	?	-12	-2%	?	?
O=C1NC(=S)N(c2ccc(F)cc2)C(=O)/C1=C\c1ccoc1	0	-17%	-9	5%	.	.
CCN(CC)CCOC(=O)c1ccc(N/C=C(/C#N)c2nc(-c3cc4ccccc4oc3=O)cs2)cc1	10	?	14	2%	-25%	?
Brc1ccc(Oc2cc(Br)c(Br)cc2Br)c(Br)c1	12	-2%	1	-2%	.	.
Fc1ccc2c(c1)nnn2C1CCN(Cc2nnnn2CCc2ccccc2)CC1	-1	-7%	1	-3%	.	.
CCOC(=O)CSc1ccc(C(=O)N2CCC3(CC2)OCCO3)cc1[N+](=O)[O-]	17	1%	.	0%	.	.
Cc1cc(C)c2c(=O)n(CC(=O)Nc3ccc(Br)c(C)c3)sc2n1	-25	13µM*	-1	-7%	2.7µM*	3µM*
O=C(COC(=O)CCOc1ccccc1)NCc1ccco1	7	?	-13	-9%	?	?
CCC(=O)Nc1ccc(F)c(Cl)c1	0	30µM*	17	-6%	?	?
Cc1ccc(NC(=O)C2=C(c3ccccc3)S(=O)(=O)CCS2(=O)=O)cc1	8	?	4	1%	-25%	?
CN(C)CCN(CC1CCCN(Cc2ccccc2F)C1)C(=O)Cc1c(F)cccc1F (configuration not stated)	-20	1%	-2	-3%	.	.
COC(=O)C1=C(c2ccc(C(C)=O)cc2)C[C@@H]2CC[C@H]1N2C(=O)N1CCCCC1	-5	2%	13	-1%	.	.
Cc1cc(Br)ccc1N=C1NC(=O)CS1	7	?	2	-6%	?	-23%
O=C(O)c1ccc(Cl)c(S(=O)(=O)Nc2ccc3cn[nH]c3c2)c1	?	?	15	1%	9%	1%
COC(=O)C1=C(c2ccc(F)cc2OCc2ccccc2)C[C@@H]2CC[C@H]1N2C(=O)NC1Cc2ccccc2C1	-27	-5%	-15	-3%	.	.
Cc1cc(NS(=O)(=O)c2ccc(NC(=O)Cc3ccc(Cl)c(Cl)c3)cc2)no1	19	1.2µM*	-3	-4%	0.43µM*	0.76µM*
O=C(Nc1cccc(C(=O)N2CCN(c3cccc(Cl)c3)CC2)c1)c1ccccc1	5	?	.	-2%	?	?
CN1C(=S)SC(N(O)C(=O)Nc2ccc(Cl)c(Cl)c2)C1(C)C (configuration not stated)	7	?	5	-8%	?	?
COc1ccc(C(=O)NCc2ccc(Cl)c(Cl)c2)cc1OC	-17	13µM*	5	1%	8.5µM*	27µM*
COc1ccccc1CN1CCCC(C(=O)c2ccccc2OC)C1 (configuration not stated)	-19	2%	4	-2%	.	.
SMILES	KCNH2 3.1 block	Tb PFK inh-1	KCNH2 WT inh	TSG101-PTAP inh	Tb PFK KinaseGlo	Tb PFK inh-2
O=c1cc(-c2ccccc2)oc2cc(O)c(O)c(O)c12	11	7.6µM*	0	-3%	2.7µM*	5.4µM*
COc1ccc(NC(=O)Cc2ccc(Cl)c(Cl)c2)cn1	0	12µM*	-4	0%	6µM*	13µM*
COc1ccc(OC)c2c1C(=O)C(Cl)=C(Cl)C2=O	7	1.2µM*	-14	-1%	0.34µM*	0.67µM*
CCC1(c2ccccc2)C(=O)NC(=S)NC1=O	2	.	-5	-5%	.	.
COc1ccc(-n2c(-c3ccccc3F)nc3ccccc3c2=O)cc1	0	.	3	.	.	.
O=C(CCC(=O)N1CCN(c2cccc(Cl)c2)CC1)N1CCN(c2ccccc2)CC1	23	?	-9	0%	?	?
CS(=O)(=O)c1ccc(C2=C(CNC(=O)c3nccs3)[C@H]3CC[C@@H](C2)N3Cc2ccccc2)cc1	?	.	-41	.	.	.
O=C(O)Cc1ccc(NC(=O)Nc2ccc(Br)cc2)cc1	-25	?	-5	-11%	12µM*	24µM*
O=C(CCC(=O)N1CCN(c2cccc(Cl)c2)CC1)c1cccs1	8	?	-1	1%	?	?
O=C(Nc1ccc(F)c(Cl)c1)Nn1cnnc1	.	17µM*	.	.	?	?
CC(C)(C)OC(=O)N(CCc1ccccc1)Cc1ccc(OCc2cccc(NC(=O)c3ccccc3)c2)cc1	-3	.	-26	?	.	.
Cc1nc2ccccc2c(=O)n1-c1ccc(Br)cc1[N+](=O)[O-]	25	0%	24	0%	.	.
COc1cccc(NC(=S)Nc2ccc(O)cc2)c1	-7	?	-11	1%	?	-14%
O=C(CCc1ccccc1)N1C[C@H]2C[C@@H](C1)c1cccc(=O)n1C2	-1	1%	-1	-3%	.	.
c1ccc(CN2CCN(Cc3ccc4ccccc4c3)CC2)cc1	-15	0%	12	0%	.	.
CCOC(=O)N1CCN(c2ccc(Cl)c(Cl)c2)CC1	10	?	9	-2%	.	.
O=C(COc1ccc2ccccc2c1)N1CCN(Cc2c[nH]c3ccccc23)CC1	-10	-3%	19	-3%	.	.
CCOC(=O)N1CCC(NC(=O)CCC(=O)N2CCOc3ccc(Cl)cc32)CC1	9	?	5	-1%	?	-21%
Cc1cc(O)c2c(c1)OC(C)(C)C1=C2CC(C)CC1 (configuration not stated)	-13	0%	14	2%	.	.
CCOC(=O)CN(C(=O)CSc1nnc(CNc2ccc(F)cc2)o1)c1ccccc1	-1	24µM*	1	1%	13µM*	27µM*
Nc1ccc2c3c(cccc13)-c1ccccc1-2	?	.	-40	?	.	.
COC(=O)c1c2[n+](cc3cc(OC)c(OC)cc13)CCc1cc(OC)c(OC)cc1-2	2	.	-4	0%	.	.
CN1C(=O)C(=Cc2coc3ccccc3c2=O)C(=O)N(C)C1=O	18	0%	2	-3%	.	.
COc1cccc(CCNCc2ccc(SC)cc2)c1	-12	-1%	14	0%	.	.
Oc1ccc(-c2cn3c(n2)SCC3)cc1O	-2	?	3	-2%	2.4µM*	4.8µM*
O=C(/C=C/c1ccc(S(=O)(=O)NCc2ccco2)cc1)NCc1cccc(Cl)c1	-14	27µM*	-4	0%	21µM*	27µM*
